Screening results (PubChem)
POLI inh: qHTS for Inhibitors of Polymerase Iota | DNA polymerase iota (Homo sapiens), Q9UNA4 | Pol iota fluorescent replication assay, 10 min | Potency, µM (series often up to 115 µM), for inactives: at the highest dose activity, negative = inhibition, hits mostly inhibitors | hit rate 1% among 390,000 | AID 588590, 2011; note: potency is the fitted concentration of half-maximal effect
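Pol iota at 10 nM preincubated 15 min with compounds at room temperature; reaction started with fluorescent substrate, 50 nM final. Fluorescence read kinetically at 0 and 10 min; buffer-only wells as negative control.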
Pol eta inh-1: qHTS for Inhibitors of Polymerase Eta | recombinant Pol eta, fluorescent DNA replication assay | AID 588591, 2011 | hit rate 1.2% among 390,000 | Potency, µM (top dose mostly 114 µM), inactives show at the highest dose activity change, negative = inhibition, most hits filed as inhibitors | DNA polymerase eta (Homo sapiens), Q9Y253; note: potency is the fitted concentration of half-maximal effect; % is set by controls: 0 for no effect and ±100 for the full control effect
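Fluorescent replication assay: 50 nM final substrate added after a 15 min room-temperature compound preincubation with 10 nM enzyme. Signal taken at 0 min and again at 10 min.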
PI5P4K alpha inh: qHTS for Inhibitors of phosphatidylinositol 5-phosphate 4-kinase (PI5P4K); PI5P4Kalpha enzyme, ADP-Glo luminescence, 60 min; hits give low values; max response, %; hit rate 1.2% among 330,000; AID 652105, 2013; active = max response of -50% or lower; inconclusive = between -30% and -50%; inactive = -30% or higher; note: value at the top dose of about 77 µM; % is set by controls: 0 for no effect and ±100 for the full control effect
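PI5P4Kalpha ADP-Glo assay; 5 microM ATP final; 60 min RT reaction; HEPES pH 7.4/EGTA/CHAPS, 5% DMSO; controls lacking substrate or enzyme; luminescent end-point.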
POLB inh: qHTS Assay for Inhibitors of DNA Polymerase Beta | P06746 | Pol beta primer extension/strand displacement, fluorescence kinetic | Potency, µM (top dose mostly 114 µM), for the others: top-dose activity change, negative = inhibition, actives largely listed as inhibitors | hit rate 1.3% among 340,000; note: potency is the fitted concentration of half-maximal effect; % is set by controls: 0 for no effect and ±100 for the full control effect
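Homogeneous kinetic assay of primer extension and strand displacement by 10 nM Pol beta, preincubated 15 min at room temperature with compound before 50 nM substrate (final) was added. Read at 0 and 10 min; four-parameter Hill fit.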
Pol kappa inh-1: qHTS for Inhibitors of Polymerase Kappa; DNA polymerase kappa (Homo sapiens), Q9UBT6; purified Pol kappa, fluorescent DNA synthesis assay, 10 min; hit rate 0.53% among 400,000; Potency, µM (titrated, usually from 107 µM), inactives show at the highest dose activity, negative = inhibition, usual class: inhibitors; note: potency is the fitted concentration of half-maximal effect; % is set by controls: 0 for no effect and ±100 for the full control effect
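50 nM final substrate added after 15 min RT preincubation of 10 nM Pol kappa with compound; fluorescence read at 0 and 10 min.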
WRN helicase inh: qHTS for Inhibitors of WRN Helicase | Bifunctional 3'-5' exonuclease/ATP-dependent helicase WRN (Homo sapiens), Q14191 | WRN helicase unwinding, fluorescent forked duplex, kinetic | AID 651768, 2012 | hit rate 0.46% among 360,000 | Potency, µM (series often up to 114 µM), without a hit: top-dose activity change, negative = inhibition, actives largely listed as inhibitors; note: potency is the fitted concentration of half-maximal effect; % is set by controls: 0 for no effect and ±100 for the full control effect; nearly all actives have a fitted effect of over 55% in size
Target sequence (Q14191 whole entry, looked up): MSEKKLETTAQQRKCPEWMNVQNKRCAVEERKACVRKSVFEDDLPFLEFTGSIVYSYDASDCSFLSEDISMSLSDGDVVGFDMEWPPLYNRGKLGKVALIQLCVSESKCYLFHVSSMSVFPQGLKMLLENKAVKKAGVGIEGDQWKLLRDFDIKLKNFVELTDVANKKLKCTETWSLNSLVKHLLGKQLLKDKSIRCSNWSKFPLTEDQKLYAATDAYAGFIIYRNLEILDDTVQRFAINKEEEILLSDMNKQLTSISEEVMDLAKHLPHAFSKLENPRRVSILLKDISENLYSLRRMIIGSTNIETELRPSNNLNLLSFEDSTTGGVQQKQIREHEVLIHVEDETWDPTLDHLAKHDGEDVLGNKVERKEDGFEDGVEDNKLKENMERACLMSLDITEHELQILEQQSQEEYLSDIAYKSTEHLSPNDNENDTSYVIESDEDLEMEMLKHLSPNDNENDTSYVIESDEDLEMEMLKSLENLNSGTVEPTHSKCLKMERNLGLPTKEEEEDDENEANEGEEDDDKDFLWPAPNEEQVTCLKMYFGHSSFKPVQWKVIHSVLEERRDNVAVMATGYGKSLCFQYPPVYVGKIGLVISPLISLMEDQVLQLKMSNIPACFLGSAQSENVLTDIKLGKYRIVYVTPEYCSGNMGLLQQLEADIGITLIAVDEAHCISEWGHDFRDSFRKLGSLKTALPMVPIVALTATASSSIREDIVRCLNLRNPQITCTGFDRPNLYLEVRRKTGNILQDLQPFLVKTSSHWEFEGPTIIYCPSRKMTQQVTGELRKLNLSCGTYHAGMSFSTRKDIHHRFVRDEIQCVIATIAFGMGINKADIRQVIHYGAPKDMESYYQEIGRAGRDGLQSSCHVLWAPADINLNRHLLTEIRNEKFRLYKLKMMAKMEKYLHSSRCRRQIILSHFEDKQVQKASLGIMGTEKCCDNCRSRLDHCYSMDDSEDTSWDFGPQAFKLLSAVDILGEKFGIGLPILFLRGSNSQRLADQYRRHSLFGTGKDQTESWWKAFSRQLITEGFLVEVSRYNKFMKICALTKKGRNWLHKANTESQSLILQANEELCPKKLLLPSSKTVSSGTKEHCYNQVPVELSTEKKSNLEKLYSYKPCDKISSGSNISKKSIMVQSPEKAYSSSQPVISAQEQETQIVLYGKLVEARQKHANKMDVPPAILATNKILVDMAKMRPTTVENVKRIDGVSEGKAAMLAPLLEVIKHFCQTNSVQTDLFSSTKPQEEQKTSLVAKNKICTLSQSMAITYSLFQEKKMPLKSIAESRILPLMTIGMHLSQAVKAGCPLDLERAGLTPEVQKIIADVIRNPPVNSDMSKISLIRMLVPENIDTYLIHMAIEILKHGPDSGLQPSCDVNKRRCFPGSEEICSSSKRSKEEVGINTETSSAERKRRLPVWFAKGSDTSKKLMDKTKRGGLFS
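Enzyme (20 nM final) and test compound sit together 15 min at room temperature before substrate addition. Substrate is a single-forked duplex oligonucleotide (100 nM) labelled with fluorophore and quencher, with 2 mM ATP; helicase unwinding raises red fluorescence, read kinetically.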
Pol kappa inh-2: qHTS for Inhibitors of Polymerase Kappa: Confirmatory Assay for Cherry-picked Compounds. Potency, µM, hits mostly inhibitors. purified Pol-kappa, fluorescent strand-displacement substrate. shares compounds with Pol eta inh-1. hit rate 76% among 920; note: potency is the fitted concentration of half-maximal effect
Pol eta inh-2: qHTS for Inhibitors of Polymerase Eta: Confirmatory Assay for Cherry-picked Compounds; shares compounds with Pol eta inh-1; Pol eta primer extension, TAMRA/BHQ fluorescence, 10 min; Potency, µM, usual class: inhibitors; hit rate 64% among 2,600; AID 720502, 2013; note: potency is the fitted concentration of half-maximal effect
ADP-Glo counter: qHTS for Inhibitors of PI5P4K: ADP-Glo counter assay. shares compounds with PI5P4K alpha inh. ADP-Glo detection counter-screen, luciferase luminescence, no enzyme. Potency, µM (highest dose often 76.9 µM), inactives show top-dose activity change, negative = inhibition, usual class: inhibitors. 1,100 tested, under 10 active. AID 743285, 2014
Active calls of the source: *; ? = inconclusive; . = no result shown; [ ] = another dose, or the depositor's remark. Shown are actives, neighbours in structure and some others; about 2.8% of the full set was active somewhere. Unless noted, calls come from the whole dose curve; as a rule, active = well fitted curve in the direction sought with a large enough effect; inconclusive = small, poorly fitted or top-dose-only effect, or another doubt; inactive = no such curve, though single readings can be large; an effect the other way counts as inactive or inconclusive.

SMILES | POLI inh | Pol eta inh-1 | PI5P4K alpha inh | POLB inh | Pol kappa inh-1 | WRN helicase inh | Pol eta inh-2 | ADP-Glo counter | others
O=C(O)C(Sc1ccncn1)c1ccccc1 (stereo not drawn) | -5.3% | 10.8% | 4.5 | 5.1% | 5.0% | -4.0% | . | .
C=CCOC(=O)C1=C(C)NC(SC)=C(C#N)C1c1ccc(OCC)cc1 (stereo not drawn) | -7.6% | ? | 14.5 | -4.2% | -13.1% | -10.3% | . | .
COc1ccccc1-n1c(SCC(=O)Nc2cc(C)on2)nc2c([nH]c3ccccc32)c1=O | 16.8% | -25.0% | -5.5 | 20.6% | -0.5% | -13.2% | . | .
Cc1ccsc1C(=O)OCC(=O)NC1CCCC(C)C1C (stereo not drawn) | 19.2% | -24.7% | -7.0 | . | -1.6% | -12.6% | . | .
NC(=O)c1c(NC(=O)C2c3ccccc3Oc3ccccc32)sc2c1CCCCC2 | ? | 35.5µM* | -54.2* | 44.7µM* | -28.3% | -12.0%[11.6 µM] | ? | 3.9%
O=C(Nc1ccc2nc(-c3ccco3)c(-c3ccco3)nc2c1)N1CCN(c2ccccn2)CC1 | 3.16µM* | 3.16µM* | -91.0* | 1.58µM* | 28.2µM* | 17.8µM* | ? | 0.1%
O=C(c1ccc2nc(-c3ccco3)c(-c3ccco3)nc2c1)N1CCN(c2ncccn2)CC1 | ? | ? | -53.5* | 39.8µM* | ? | 44.7µM* | ? | -3.9%
Cc1nc(N)sc1-c1csc(Nc2cccc(C(=O)O)c2)n1 | 11.2µM* | 39.8µM* | -51.7* | ? | 25.1µM* | -12.8%[11.6 µM] | 47.8* | -7.6% | Pol kappa inh-2=11.9*
Cc1cc(C(=O)Nc2sccc2C#N)c2ccccc2n1 | ? | 44.7µM* | -72.7* | 1.7% | -37.6% | -1.3%[11.6 µM] | ? | 1.2%
COc1ccc(C(C(=O)NC2CCCC2)N(C(=O)c2snc(C(N)=O)c2N)c2cccc(O)c2)cc1 (stereo not drawn) | ? | 22.4µM* | -55.4* | 39.8µM* | 79.4µM* | -10.5%[11.6 µM] | 75.7* | -4.1% | Pol kappa inh-2=?
CCCCNC(=O)c1ccc2nc(-c3ccco3)c(-c3ccco3)nc2c1 | ? | 14.1µM* | -72.8* | 20µM* | 8.91µM* | 79.4µM* | ? | -10.1% | Pol kappa inh-2=21.2*
Cc1ccc(NC2=C/C(=N\S(=O)(=O)c3cccs3)c3ccccc3C2=O)c(C)c1 | ? | -11.9% | -22.9 | -9.4% | -14.7% | -12.3% | . | .
COc1ccc(N2CCN(C(=O)CSc3nc(-c4ccc(C(C)C)cc4)no3)CC2)cc1 | 13.1% | -11.8% | . | ? | -9.7% | . | . | .
CC(=O)Oc1ccc(C(=O)O)cc1OC(C)=O | -11.5% | -10.5% | . | 7.5% | 4.2% | -12.7% | . | .
O=C(CN1CCN(CC(=O)Nc2ccccc2F)CC1)Nc1ccc(Cl)c(C(F)(F)F)c1 | 40.3% | -25.0% | . | -0.7% | -2.9%[60.1 µM] | . | . | .
CN(C)c1ccc2nc3ccc(=O)cc-3sc2c1 | . | 39.8µM* | -72.7* | . | . | 56.2µM* | ? | ?
